Shown are actives, neighbours in structure and some others; about 2.7% of the full set was active somewhere.
Nrf2 activator: activates Nrf2 signaling. AID 624171. 0.31% of 410,000 active. Potency, µM (top dose mostly 46.1 µM), for the others: top-dose activation, usual class: activators. AREc32 ARE-luciferase reporter (MCF7-derived line), luminescence, 24 h; also: potency is read from the fitted curve at half-maximal effect; % of control where 0% means no effect; nearly all actives have a fitted effect of over 65% in size
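Steps: seed AREc32_Fluc cells (1000/well, 5% FBS OPTI-MEM); incubate overnight at 37 deg C; add 23 nL compound; incubate 24 hr; add Steady-Glo; hold 30 min RT; read luminescence.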
ERG-DNA inh: blocks human ERG Ets domain binding to DNA. Potency, µM (highest dose often 76.9 µM), for the others: at the top dose FP activity, negative = inhibition, most hits filed as inhibitors. 0.028% of 370,000 active. fluorescence polarization, His-ERG Ets domain / labelled DNA. AID 624246; active = well fitted inhibition curve with a large enough effect in the polarisation, with a control signal flat; inconclusive = small, poorly fitted or top-dose-only effect, or effect the other way, or a change in a side signal; inactive = no such curve, though single readings can be large or run the other way; the % refers to the polarisation;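 also: polarization taken with two DNA probes labelled with fluorescein and Texas red; potency is read from the fitted curve at half-maximal effect; % of control where 0% means no effect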
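His-tagged ERG Ets domain (1 uM in the protein solution; 300mM KCl, 50mM Tris-HCl, 1mM EDTA, 1mM DTT, pH 7.5) received compound, then a probe mix of 5 nM fluorescein-DNA and 100nM Texas-615-DNA. Fluorescence polarization was read for both dyes.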
Nrf2 inh: Nrf2 pathway inhibition | A549 ARE-Fluc reporter, luciferase luminescence, 18-24 h | Potency, µM (series often up to 46 µM), inactives show at the top dose activity change, negative = inhibition, actives largely listed as inhibitors | 2.1% of 360,000 active; also: potency is read from the fitted curve at half-maximal effect; % is scaled to controls: 0 for no effect and ±100 for the full control effect; nearly all actives have a fitted effect of over 60% in size
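In this cell-based qHTS, ARE-driven firefly luciferase in A549 cells reports Nrf2 activity; the luminescent signal after BugLite lysis is the measured value, with a prior CellTiter-Fluor read for cell health.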
LDHA inh: blocks human lactate dehydrogenase A. P00338. purified LDHA, NADH/diaphorase-resazurin fluorescence; stronger effect = lower value. activity change, % (values are at about 110 or 230 µM). 0.15% of 480,000 active. AID 1347041; in the data active = activity change below about -30%; inconclusive = mostly about -25% to -30%;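 also: plate controls were DMSO wells for no effect and wells without enzyme for full effect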
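Remaining NADH was detected by diaphorase (0.133 mg/mL) converting 37 µM resazurin to fluorescent resorufin, read at 0 and 20 minutes. The preceding 5-minute room-temperature reaction used 2 nM LDHA, 0.2 mM sodium pyruvate and 0.06 mM NADH at pH 7.4.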
A549 viability: A549 cytotoxicity, counter-screen for Nrf2 inhibitors. 0.16% of 390,000 active. AID 504648. A549 ARE-Fluc cells, CellTiter-Fluor viability, 18-24 h. Potency, µM (highest dose often 46 µM), for the others: at the highest dose activity change, negative = cytotoxicity, usual class: inhibitors; also: potency is read from the fitted curve at half-maximal effect; % is scaled to controls: 0 for no effect and ±100 for the full control effect
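Cytotoxicity counterscreen: CellTiter-Fluor fluorescence was measured in A549 ARE_Fluc cells after 18-24 h of compound exposure in a concentration series. The subsequent BugLite luminescent read reports ARE-luciferase activity.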
ALOX12 inh: blocks human arachidonate 12S-lipoxygenase. purified 12hLO, xylenol orange hydroperoxide absorbance. Potency, µM (series often up to 108 µM), inactives show top-dose activity change, negative = inhibition, hits mostly inhibitors. 1.1% of 580,000 active. AID 1671190; also: potency is read from the fitted curve at half-maximal effect; % is scaled to controls: 0 for no effect and ±100 for the full control effect
Target sequence (P18054 whole entry, looked up): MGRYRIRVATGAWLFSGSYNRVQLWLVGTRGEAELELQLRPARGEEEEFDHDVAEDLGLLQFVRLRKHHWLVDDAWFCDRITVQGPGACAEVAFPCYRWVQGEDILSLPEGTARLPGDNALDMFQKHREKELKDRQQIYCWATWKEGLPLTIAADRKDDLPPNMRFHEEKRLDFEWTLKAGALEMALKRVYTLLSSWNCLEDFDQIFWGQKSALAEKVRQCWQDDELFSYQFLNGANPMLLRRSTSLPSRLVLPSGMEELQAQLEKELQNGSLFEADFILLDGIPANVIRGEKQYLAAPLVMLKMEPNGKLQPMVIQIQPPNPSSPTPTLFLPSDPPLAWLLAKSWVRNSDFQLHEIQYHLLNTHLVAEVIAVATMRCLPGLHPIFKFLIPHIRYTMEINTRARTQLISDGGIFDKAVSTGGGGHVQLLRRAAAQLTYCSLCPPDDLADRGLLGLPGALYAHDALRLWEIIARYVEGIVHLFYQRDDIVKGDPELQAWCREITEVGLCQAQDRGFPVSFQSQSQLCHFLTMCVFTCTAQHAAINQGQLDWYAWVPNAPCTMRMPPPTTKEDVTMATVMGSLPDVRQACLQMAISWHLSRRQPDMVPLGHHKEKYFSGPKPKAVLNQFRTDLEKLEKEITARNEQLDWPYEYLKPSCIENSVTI
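Purified human 12hLO at 150 nM in 25 mM Hepes, 0.01% Triton X-100, pH 7.0, preincubated 15 min at room temperature with compound. Reaction started with 40 uM arachidonic acid, 30 min at room temperature. Hydroperoxide measured by Fe-xylenol orange, 573/405 nm absorbance ratio.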
Active calls of the source: *; ? = inconclusive; . = not tested or not shown; [ ] = remark or other dose. Unless noted, calls follow the shape of the dose curve; as a rule, active = well fitted curve in the direction sought with a large enough effect; inconclusive = small, poorly fitted or top-dose-only effect, or another doubt; inactive = no such curve, though single readings can be large; an effect the other way counts as inactive or inconclusive.

SMILES	Nrf2 activator	ERG-DNA inh	Nrf2 inh	LDHA inh	A549 viability	ALOX12 inh
CCOC(=O)c1cnc(-c2ccccc2)nc1-c1ccccc1	7.94µM*	1.8%	?	2.5	2.5%	9.3%
O=C(Nc1ccc(S(=O)(=O)NC2CCCCC2)cc1)c1ccco1	2.9%	.	?	-0.9	-4.7%	-7.9%
Cn1c(Cl)cnc1COC(=O)CC12CC3CC(CC(Br)(C3)C1)C2	.	.	.	-0.3	.	15.8%
O=C(CC(=O)c1ccccn1)c1ccccc1	7.94µM*	20.2%	12.0%	7.8	-4.7%	-14.4%
COc1cc(-c2ccc3c(=O)c4ccccc4n(C)c3c2)cc(OC)c1OC	0.8%	-0.3%	13µM*	-7.4	?	-5.9%
Cn1cc(CN[C@H]2[C@H](O)[C@H](O)C[C@@H]2c2cccnc2)c2ccccc21	.	.	.	.	.	44.7µM*
N#Cc1c(-c2ccco2)nc(SCC(=O)Nc2cccc(Cl)c2)[nH]c1=O	0.5%	.	10.0%	-11.9	-3.0%	22.4µM*
CCOC(=O)C1(CCOc2ccccc2)CCN(Cc2cc(OC)ccc2OC)CC1	2.6%	-1.0%	12.0%	4.3	-10.2%	-8.9%
Cc1ccc(CNC(=O)CSc2nc3n[nH]c(C)c3c(=N)n2-c2cccc(C)c2)cc1	2.7%	-8.7%	14.6µM*	-1.7	?	-12.0%
O=C(CCN1CCc2ccccc2CC1)c1ccc2c(c1)OCCO2	?	1.6%	18.4µM*	-10.5	.	-19.0%
CC(=O)N1CCN(C(c2ccccc2)c2ccccc2)CC1	0.2%	-6.4%	.	.	.	20.6%
Cc1cccc2nc(-c3ccccn3)c(Nc3ccc(F)cc3)n12	0.1%	-2.6%	16.4µM*	5.1	?	-10.7%
N#CC(Sc1ccccn1)c1ccc(Cl)cc1 (stereo not drawn)	18.9%	16.1%	13µM*	-1.6	-0.4%	-19.1%
Cc1ccc(C(=O)Cn2c(=O)n(CCc3ccccc3)c(=O)c3sccc32)cc1	.	.	.	-1.3	.	?
O=C(NC(=S)N1CCCC1)c1ccc(Cl)cc1Cl	0.7%	-14.5%	1.5%	-2.0	7.2%	0.0%
Cc1ccc(C)c(OCC(O)Cn2cnc3ncccc3c2=O)c1 (stereo not drawn)	.	.	.	-0.4	.	32.3%
Cc1ccc(NC(=S)NCc2ccccc2Cl)cc1	.	.	.	9.9	.	?
CCOC(=O)c1[nH]c2ccccc2c1NC(=O)C(C)N1CCC2(CC1)OCCO2 (stereo not drawn)	.	.	.	-2.0	.	8.6%
CCN1C/C(=C/c2cccc([N+](=O)[O-])c2)C(=O)/C(=C/c2cccc([N+](=O)[O-])c2)C1	12.6µM*	1.2%	10.4%	-2.9	-13.6%	-21.9%
CC(=O)N=c1nc(-c2ccccc2)n(-c2ccccc2)s1	.	.	16.8%	-32.0*	-0.5%	.
O=C(Nc1nnc(COc2ccc(Cl)cc2)s1)c1ccco1	15.4%	12.8%	-1.3%	-17.6	-2.7%	44.7µM*
CCOC(=O)c1nc2ccccc2nc1Nc1cccc(OC)c1	.	.	.	0.1	.	-27.5%
O=C(NCCN1CCC(n2c(=O)[nH]c3ccccc32)CC1)c1ccc(F)cc1	-0.3%	.	.	0.0	.	35.5µM*
Cc1nc2sc3c(c2c2nc(C(=O)NCCN(C)C)nn12)CC(C)CC3 (stereo not drawn)	.	.	.	11.4	.	15.3%
CCOc1ccc(NC(=O)CSc2nnc(-c3ccc(OCC)cc3)o2)cc1	-2.1%	1.1%	1.2%	6.1	14.7%	-25.8%
SMILES	Nrf2 activator	ERG-DNA inh	Nrf2 inh	LDHA inh	A549 viability	ALOX12 inh
Cc1ccc2nc(-c3ccc(O)cc3)oc2c1	-0.1%	3.5%	6.51µM*	-6.3	0.6%	-9.2%
O=C(c1cc(-c2ccco2)nc2ccccc12)N1CCCCCC1	.	.	.	2.0	.	?
CCCC(=O)C1=C(c2ccc(C)c(C)c2)N(C(=O)CCC)n2c(CC)nnc2S1	0.4%	1.6%	.	1.1	-19.8%	3.6%
c1cncc(-c2[nH]ncc2CNCc2cccs2)c1	.	.	.	-19.2	.	7.08µM*
COc1ccc(NC(=O)N(C)C[C@@H]2Oc3cc(Br)ccc3S(=O)(=O)N([C@H](C)CO)C[C@H]2C)cc1	-1.4%	.	.	-35.2*	.	6.9%
CN1CCN(c2nc3c(c(=O)n(C)c(=O)n3C)n2Cc2cccc3ccccc23)CC1	0.3%	1.8%	1.3%	-2.5	-3.5%	11.4%
CN(C)C(=O)c1ccc(-c2nc(N3CCOCC3)c3ccccc3n2)cc1	.	.	.	.	.	44.7µM*
Cc1cc(=O)n(CC(=O)Nc2ccc(C(C)C)cc2)c(N2CCN(c3ccccc3)CC2)n1	.	.	.	.	.	6.8%
Cc1cc(CNC(=O)c2cccc(F)c2F)c2[nH]c(C)c(C)c2c1	.	.	.	.	.	-3.8%
O=C(c1cccc(Cl)c1)N1CCC2(C1)NC(=O)N(Cc1ccc(Cl)cc1)C2=O (stereo not drawn)	.	.	.	.	.	39.8µM*
Cc1nnc(-c2ccccc2)o1	-0.3%	1.1%	-6.8%	-4.7	1.8%	-11.5%
CCC(C)NC(=O)CCNC(=O)Cc1c(C)nc2nc(N)nn2c1C (stereo not drawn)	.	.	.	-0.4	.	11.1%
CCCC(=O)OCc1cc(=O)oc2cc(O)ccc12	.	.	.	-3.4	.	?
O=C1CSC(=S)N1Cc1cccnc1	8.91µM*	?	8.2%	11.7	?	0.0%
CSc1ccccc1NC(=O)CN(C)Cc1c(O)ccc2ccccc12	21.0%	-8.1%	-16.2%	17.8	-9.9%	5.01µM*
Cc1cc(=O)oc2c(C)c(OCC(=O)NCc3ccc(S(N)(=O)=O)cc3)ccc12	.	.	.	-4.3	.	-0.5%
Fc1ccc(N/N=C/c2ccc(Cl)c(Cl)c2)c(F)c1	.	.	.	-0.4	.	35.5µM*
COc1cc(CNCc2cccc3ccccc23)cc(OC)c1	14.7%	-0.6%	-4.7%	-11.3	1.0%	0.708µM*
Cc1cccc(NC(=S)/N=C(\N)Nc2nc(C)c3ccccc3n2)c1	7.5%	-11.8%	?	-4.0	-11.1%	?
CCOC(=O)c1cc2cc(Oc3ccccc3)ccc2n1C	.	.	.	2.1	.	?
COc1ccc(CCNC(=O)COc2ccc(S(=O)(=O)NC3CCCCC3)cc2Cl)cc1	0.2%	-1.7%	20.6µM*	5.0	?	6.9%
CCCCn1c2c(c(=N)c3ccccc31)CCC2	0.1%	10.9%	-25.5%	-6.2	4.8%	0.0%
Cc1cc(N2CCN(C(C(=O)O)c3c[nH]c4ccc(CO)cc34)CC2)nc2ccccc12 (stereo not drawn)	.	.	.	0.1	.	?
